The source of these data is PubChem BioAssay (NCI).

Compounds without any hit were thinned out: in the full panel of roughly 83,000, 20% have a hit.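 Note: values are percent growth. 100 is the growth of untreated cells, values between 100 and 0 indicate rising inhibition; between -100 and 0 indicates cell death.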 Values without a mark were called inactive. Calls of active or inactive are those of the source. How the source made its calls: active means growth percent below 10; inactive means the rest.

The test system of this assay is NCI/ADR-RES ovarian. The assay is described as follows: NCI-60 one-dose screen, 48 h (100 = growth as untreated, 0 = no growth, -100 = all killed). The settings on record: 10 µM unless noted.
On to `N#C/C(C(=O)c1ccccc1)=C1/C(=O)Nc2ccc(F)cc21`, for which the growth is 97.5%. As for `C=C(C)[C@@H]1CC[C@]2(C(=O)NCCCN)CC[C@]3(C)[C@H](CC[C@@H]4[C@@]5(C)CC[C@H](O)C(C)(C)[C@@H]5CC[C@]43C)[C@@H]12`, the growth was -9.52% [100 µM] (active).

For `O=C1/C(=C\c2cn(CC(O)CN3CCCCC3)c3ccccc23)c2ccccc2N1c1c(Cl)cccc1Cl` (configuration not stated), the growth is -56% (active). Turning to `COc1ccc(OC)c([N+](=O)[O-])c1C(=O)CNC(C)=O`, the growth is 94.9%.

`CCNc1cc2c(cc1Br)-c1ccccc1C2=O`: the growth was 96%.

With `CCOc1cccc2c(NC(C)CCCN(CC)CC)c(C)cnc12` (configuration not stated), the growth is 114%.

Turning to `COc1cc(/C=C/C(=O)/C=C/c2ccc(-n3ccnc3C)cc2)ccc1O`, the growth is 102%. With `COc1cc(-c2nc(SCCC(C)C)nc(Nc3ccccc3)c2C#N)cc(OC)c1OC` the figure was 95.5%; with `CN(C)C(=S)Sc1ccc([N+](=O)[O-])cc1[N+](=O)[O-]`, 40.8%. Take `Nc1ccc(Cl)c([N+](=O)[O-])c1`: the growth was 105%. Take `CCCCCCCCCCCCNC(=S)N/N=C/c1ccccc1O`: the growth was 77.1%. With `CC1(C)CC[C@]2(C(=O)OC(=O)[C@]34CCC(C)(C)C[C@@H]3C3=CC[C@@H]5[C@@]6(C)CCC(=O)C(C)(C)[C@@H]6CC[C@@]5(C)[C@]3(C)CC4)CC[C@]3(C)C(=CC[C@@H]4[C@@]5(C)CCC(=O)C(C)(C)[C@@H]5CC[C@]43C)[C@H]2C1` the figure was 69.5% [100 µM].
